Laboratory results: PubChem BioAssay (NCATS)
Results filed as inconclusive are left out. Entries that show only a call come without a potency. The source made the active and inactive calls. Unless noted, calls come from the whole dose curve; as a rule, active = well fitted curve in the direction sought with a large enough effect; inconclusive = small, poorly fitted or top-dose-only effect, or another doubt; inactive = no such curve, though single readings can be large; an effect the other way counts as inactive or inconclusive.

How the values were obtained:
[1] = Cytotoxicity counterscreen for NFkB agonists and antagonists (AID 624476); note: potency is the fitted concentration of half-maximal effect
[2] = qHTS Assay for Identification of Small Molecule Agonists for NFkB Signaling Pathway. (AID 624478)
Procedure, shortened: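 NFkB-bla ME-180 cells (beta-lactamase reporter under NFkB response element) were plated overnight, treated with compound plus TNF alpha at 10 pM final (its EC50) for 5 hrs at 37 C, then loaded with LiveBLAzer substrate for 2 hrs.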

[3] = Cell Proliferation Assay against the TMD8 Cell Line (AID 651645); settings: TMD8 DLBCL cell line proliferation/viability; at 46.1 µM (top of the series) unless noted;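 note: cells exposed to compound for 48 h before reading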
Procedure, shortened: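 Cell viability of the ABC DLBCL line TMD8 is measured by CellTiter-Glo luminescence following a 48-hour incubation with compound. Percent activity uses DMSO as 100% and 9.2 uM bortezomib (final) as 0%.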

[4] = Cell Proliferation Assay against the HBL1 Cell Line (AID 651646); settings: HBL1 DLBCL cells; at 46.1 µM (top of the series) unless noted;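 note: cells exposed to compound for 48 h before reading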
Procedure, shortened: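 500 log-phase HBL1 cells per well in phenol red-free RPMI with 5% FBS were treated with compounds for 48 h at 37 °C, 5% CO2. Viability was read by CellTiter-Glo luminescence, normalized to DMSO (100%) and 9.2 uM bortezomib final (0%).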

[5] = Cell Proliferation Assay against the TMD8 Cell Line (Caspase readout at 16 hrs) (AID 651712); note: potency is the fitted concentration of half-maximal effect
Procedure, shortened: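 TMD8 cells (500/well) in phenol-red-free RPMI with glutamine, 5% FBS, were exposed to compounds for 16 h at 37 °C. Caspase 3/7 activation was read by Caspase-Glo luminescence; percent activity normalised to DMSO (0%) and 9.2 uM bortezomib final (100%).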

[6] = Cell Proliferation Assay against the TMD8 Cell Line (Caspase readout at 8 hrs) (AID 651713)
Procedure, shortened: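 TMD8 cells (500/well) in phenol red-free RPMI with 5% FBS were treated with compounds for 8 h at 37C, 5% CO2. Caspase-Glo 3/7 luminescence was read after 15 min at room temperature and normalised to DMSO (0%) and 9.2 uM bortezomib (100%).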

[7] = qHTS Assay for Identification of Small Molecule Antagonists for NFkB Signaling Pathway. (AID 624479; calls by dose curve;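 note: pathway stimulated with TNF alpha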; note: potency is the fitted concentration of half-maximal effect)
[8] = target: Tyrosine-protein kinase Yes (Homo sapiens) (UniProt P07947); experiment: qHTS for small molecule inhibitors of Yes1 kinase: Primary Screen (AID 686947); note: nearly all actives have a fitted effect of over 60% in size; note: potency is the fitted concentration of half-maximal effect
Chain of Tyrosine-protein kinase Yes (Homo sapiens) (P07947 whole entry, looked up): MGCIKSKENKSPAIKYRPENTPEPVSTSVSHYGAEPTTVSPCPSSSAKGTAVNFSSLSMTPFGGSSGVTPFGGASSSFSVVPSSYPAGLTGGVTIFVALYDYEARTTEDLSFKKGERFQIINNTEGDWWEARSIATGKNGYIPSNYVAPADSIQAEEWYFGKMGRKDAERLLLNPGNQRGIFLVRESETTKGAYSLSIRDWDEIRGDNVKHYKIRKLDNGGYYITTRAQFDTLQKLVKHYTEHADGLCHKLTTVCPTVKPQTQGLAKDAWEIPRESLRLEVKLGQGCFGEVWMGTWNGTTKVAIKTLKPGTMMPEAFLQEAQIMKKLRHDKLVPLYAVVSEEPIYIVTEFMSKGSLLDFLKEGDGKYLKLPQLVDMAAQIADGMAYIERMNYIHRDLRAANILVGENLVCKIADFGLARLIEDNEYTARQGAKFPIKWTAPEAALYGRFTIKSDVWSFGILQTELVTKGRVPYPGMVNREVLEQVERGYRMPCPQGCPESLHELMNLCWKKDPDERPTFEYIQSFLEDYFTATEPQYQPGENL
Procedure, shortened: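 ADP-Glo luminescence readout; final 4 nM Yes1, 0.1 mM ATP, 0.3 mg/mL poly(E4Y), Tris pH 7.5, MgCl2, DTT, Brij-35. 20 min compound preincubation, 60 min reaction at RT. Normalized to DMSO wells with and without enzyme.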

Structure (SMILES) | Potency [1] | outcome [2] | viability (% of control) [3] [%] | viability, percent of control [4] [%] | Potency [5] | Potency [6] | Potency [7] | Potency [8]
C[C@]1(c2nc3c(C(N)=O)cccc3[nH]2)CCCN1 | inactive | inactive | 57.1 | 89.5 | inactive | inactive |  | 
CCc1cncnc1N1CCN(Cc2nc3ccc(C(F)(F)F)cc3[nH]2)CC1 | inactive | inactive | 56.3 | 82.4 |  |  | inactive | inactive
CC1(C)Cc2c(-c3ccccc3)c(-c3ccc(Cl)cc3)c(CC(=O)O)n2C1 | 20.9 µM (active) | inactive |  | 35.6 |  |  | 21.1 µM (active) | inactive
CS(=O)(=O)Oc1ccc2c(NC(N)=O)c(C(=O)c3ccc(Cl)cc3Cl)oc2c1 | inactive | inactive | 84.9 | 78.9 | inactive | inactive |  | inactive
Nc1cccc(S(=O)(=O)N2CCCN(S(=O)(=O)c3ccc4c(c3)OCCO4)CC2)c1 | inactive | inactive | 46.2 | 78.2 | inactive |  |  | 
C[C@H](NC(=O)Cc1cc(F)cc(F)c1)C(=O)N[C@@H]1C(=O)N(C)c2ccccc2-c2ccccc21 | inactive | inactive | 86.6 | 87.3 |  | inactive | inactive | inactive
Nc1ncnc2nc(-c3ccc(N4CCOCC4)nc3)cc(-c3cccc(Br)c3)c12 | inactive | inactive | 74.7 | 66.5 |  |  |  | 
COc1c(Cl)cc2c([nH]c3cnccc32)c1NC(=O)c1cccnc1C | inactive | inactive | 68.9 | 62.3 |  | inactive |  | 
COCC(=O)NCC=Cc1ccc2ncnc(Nc3ccc(Oc4ccc(C)nc4)c(C)c3)c2c1 | 26.4 µM (active) | inactive | 28.1 | 41.4 |  |  | 10.6 µM (active) | 5.47 µM (active)
O=C(C1CC1)N1CC[C@@H](Cn2c(-c3ccc(-c4ccc5occc5c4)cc3)nc3cnccc32)C1 | inactive | inactive | 5.56 | 48.4 | 8.33 µM (active) |  |  | inactive
